Bioassay records (PubChem)
Compounds with a hit are over-represented: about 4.6% of the library has one in this group of screens.
TRHR PAM: allosterically enhances the human TRH receptor; P34981; TRHR cells, fluo-8 calcium fluorescence, EC20 TRH enhancement; enhancement, % at 2 µM; actives 0.66% (n = 360,000); AID 493056; in the data active = enhancement above about 30%; note: 0% is about no effect
Target sequence (P34981 whole entry, looked up): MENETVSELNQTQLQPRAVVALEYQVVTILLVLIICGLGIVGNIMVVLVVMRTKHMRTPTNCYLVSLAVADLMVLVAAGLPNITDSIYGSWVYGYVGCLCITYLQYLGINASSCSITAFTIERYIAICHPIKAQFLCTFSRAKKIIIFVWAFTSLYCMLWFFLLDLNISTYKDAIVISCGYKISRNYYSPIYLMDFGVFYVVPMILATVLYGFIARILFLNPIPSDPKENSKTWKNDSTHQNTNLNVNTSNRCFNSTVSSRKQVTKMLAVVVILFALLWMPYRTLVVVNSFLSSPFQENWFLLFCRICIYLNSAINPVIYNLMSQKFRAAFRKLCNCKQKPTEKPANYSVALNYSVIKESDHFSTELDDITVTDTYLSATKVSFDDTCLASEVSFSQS
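TRHR-expressing cells loaded with fluo-8 calcium dye were read kinetically (ex 480/em 530) during compound addition, then stimulated with an EC20 of TRH (10 nM final). Enhancement of the Gq-mediated intracellular calcium response was scored.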
D1 PAM: potentiators of human D1 dopamine receptor; P21728; HEK293 TREx D1 cells, calcium flux, dopamine EC20 potentiation; potentiation, % at 10 µM; actives 0.036% (n = 360,000); AID 504651; in the data active = potentiation above about 30%; note: 0% is about no effect
TRHR agonist: TRH receptor (human) agonism | P34981 | TRHR cells, calcium flux fluo-8, FDSS agonist mode | activation, % at 2 µM | actives 0.18% (n = 360,000); note: 0% is about no effect
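Read-out: compound-evoked intracellular calcium rise in TRHR cells, fluo-8 dye, kinetic FDSS fluorescence at 1 s/cycle following a 10-cycle baseline. Cells cultured overnight before dye loading (30 min–1.5 h, RT).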
D1 ag: agonists of human D1 dopamine receptor; HEK293 T-REx D1 cells, calcium flux, agonist mode; P21728; activation, % at 2 µM; actives 1% (n = 360,000); AID 504660; note: 0% is about no effect
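Inducible HEK293 T-REx D1 cells, force-coupled to calcium signalling, were plated at 4000 cells/well with tetracycline and held overnight at 30 C. After no-wash calcium dye loading, compound-evoked calcium rise over 180 s flagged agonists.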
D1 antagonist: antagonists of human D1 dopamine receptor. P21728. HEK293 TREx D1 cells, calcium flux, dopamine EC80; hits give low values. activity change, negative = inhibition, % at 10 µM. actives 3.2% (n = 360,000). AID 504652; in the data active = activity change below about -30%; note: % is set by controls: 0 for no effect and ±100 for the full control effect
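HEK293 T-REx cells expressing inducible, force-coupled D1 receptor; no-wash Ca dye, 30–90 min RT. Cmpd → 180 s read at 1 Hz → EC80 DA → 180 s read.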
* hit, by the source's call; . = no result given; ! = repeats disagree. Cut-off read from the data, not from the text of the source, unless noted: active = activation above about 30%; inactive = the rest.

SMILES | TRHR PAM | D1 PAM | TRHR agonist | D1 ag | D1 antagonist
O=C(CCCn1c(SCC(=O)Nc2ccccc2Cl)nc2ccccc2c1=O)NCC1CCCO1 (stereo not given) | -8.6 | 5.1 | -0.1 | 5.4 | -33.5*
COc1ccc(NC(=O)C2CCCN(c3ncnc4c3nc3n4CCCCC3)C2)c(OC)c1 (stereo not given) | 1.9 | -2.3 | -0.4 | -1.5 | 5.1
CCCCCn1cc2c(c1-c1ccc(Br)cc1)c(=O)n(C)c(=O)n2C | -6.0 | -2.0 | -2.0 | 1.0 | 2.2
CCOc1ccccc1C(=O)NCC(c1cccs1)S(=O)(=O)c1ccc(F)c(C)c1 (stereo not given) | -0.6 | 0.8 | -0.2 | 1.9 | 1.9
O=C1c2cc(F)ccc2OC2(CCNCC2)C12CC(c1ccccc1)=NO2 (stereo not given) | -7.9 | -2.9 | 2.0 | 43.5* | -12.8
CCn1cc(C(=O)N(C)c2cc(C)ccc2C)c2cc(OC)c(OC)cc2c1=O | 5.5 | 3.4 | -0.7 | 1.6 | -34.0*
COC(=O)CSc1n[nH]c(-c2cccnc2)n1 | -2.1 | 0.1 | 0.4 | -1.1 | -33.7*
Oc1ccc(Br)cc1/C=N/NC(=S)NCCc1ccccc1 | 1.6 | -9.1 | -0.1 | 2.8 | 16.8
CC1CCN(C2CCN(S(=O)(=O)c3ccc(F)cc3)CC2)CC1 | -2.6 | 2.2 | 0.5 | 0.1 | -32.6*
Cc1cccc(NC(=S)N2CCN(c3cc(C)ccc3C)CC2)c1 | -4.5 | -8.9 | 0.2 | 5.1 | -34.8*
c1ccc2c(c1)nc(N1CCOCC1)c1c3ccccc3[nH]c21 | -5.0 | -3.8 | -0.4 | 3.8 | -56.9*
Cc1cn2c(=O)cc(COc3ccc(NC(=O)c4cccc(F)c4)cc3)nc2s1 | 10.2 | -6.1 | -2.3 | 0.8 | -40.5*
CCOC(=O)c1ccc(NCc2ccc3c(c2)OCO3)cc1 | 1.2 | -3.1 | -0.5 | 5.6 | -27.1
COc1ccccc1CNCC(O)(c1ccc(Cl)cc1)c1ccc(Cl)cc1 | 1.9 | 1.2 | 0.7 | 6.4 | 23.0
Cc1cccc(C)c1OCc1cc(C(=O)N2CCC(c3ccncc3)CC2)no1 | 5.3 | -6.2 | -0.6 | 11.6 | -41.9*
CCS(=O)(=O)N1CCc2cc(C(=O)Nc3ccc(OC)cc3OC)ccc21 | -3.0 | -0.8 | -0.6 | 0.9 | -28.9
O=C(CSCc1ccc(F)cc1)N1CCN(c2ccccc2F)CC1 | -1.4 | -2.1 | -0.9 | 1.3 | -57.8*
CCOc1ccc(OCCCCn2cnc3ccccc3c2=O)cc1 | -6.0 | 1.3 | 0.9 | 0.7 | -41.9*
NC(=O)C1CN(C(=O)c2nn(Cc3ccccc3)c(=O)c3ccccc23)c2ccccc2O1 (stereo not given) | 36.8* | 4.8 | -0.2 | 5.1 | 25.8
Cc1ccc(S(=O)(=O)N/N=C/c2ccc(C(=O)O)cc2)cc1 | -0.2 | 2.3 | 0.6 | 1.0 | -4.2
O=C1C(Cl)=C(Nc2ccc(O)cc2)C(=O)c2ccccc21 | -13.4 | -3.9 | 0.5 | 10.6 | -68.5*
CC(=O)c1cc2c(cc1NS(=O)(=O)c1ccc(C)cc1)OCCO2 | 1.9 | 6.2 | -0.5 | 1.2 | -37.3*
CC(C)CN(CCNC(=O)c1cc(-c2ccc(Cl)s2)nc2ccccc12)CC(C)C | -0.6 | -0.3 | 0.3 | 1.7 | 10.6
Cc1ccc(F)c(NC(=O)Nc2ccc3snnc3c2)c1 | -1.6 | -2.7 | 2.1 | 13.5 | -27.4
Cc1cc(/C=N/Nc2nc(N3CCOCC3)nc(N3CCOCC3)n2)c(C)n1-c1ccccc1 | 32.2* | -1.9 | -0.5 | 2.2 | 4.6
SMILES | TRHR PAM | D1 PAM | TRHR agonist | D1 ag | D1 antagonist
CCCOc1cccc(C2/C(=C(/O)c3ccc(F)cc3)C(=O)C(=O)N2CCN(C)C)c1 (stereo not given) | -1.5 | -2.6 | 0.4 | 3.0 | 1.0
CCN(CC)C(=O)C[n+]1cccc(C(N)=O)c1 | 1.0 | -3.8 | 0.1 | 2.0 | -31.0*
CCOC(=O)N1CCC(NC(=O)CS(=O)Cc2nc(-c3ccc(C)cc3)oc2C)CC1 (stereo not given) | -9.8 | -1.7 | 1.8 | -1.3 | -34.9*
Cc1ccc(CCNS(=O)(=O)c2ccc3c(c2)C(C(C)C)C(=O)N3)cc1 (stereo not given) | 4.4 | -2.2 | -1.4 | 13.6 | 4.4
CC(C)C[C@H](NC(=O)c1nc[nH]c1C(=O)NC(c1ccccc1)c1ccccc1)C(=O)OC(C)(C)C | -12.0 | -5.2 | 0.5 | 10.7 | -32.8*
Cc1cc(OCC(=O)Nc2sc3c(c2C#N)CCC(C)C3)ccc1Cl (stereo not given) | 0.9 | 10.1 | -1.0 | -0.4 | -8.8
CC1CCCC(NC(=S)Nc2ccc(SC(F)F)cc2)C1C (stereo not given) | 4.9 | -9.4 | -0.4 | 18.3 | -43.9*
Cc1ccccc1C(=O)Nc1cccc(-c2cn3cccnc3n2)c1 | -0.2 | -1.4 | 0.3 | 0.6 | -13.6
O=C(Nc1nc2ccccc2n1CCN1CCCC1)C1CCCCC1 | -1.0 | -2.1 | -0.5 | -0.3 | -30.4*
CN1CCN(/N=C/c2ccc(-c3ccccc3)cc2)CC1 | -1.2 | -5.6 | -0.5 | 72.1* | -76.2*
Cc1ccc(S(=O)(=O)Nc2nc3n(n2)C(c2ccc(Cl)cc2)C=C(c2ccccc2)N3)cc1 (stereo not given) | -3.5 | -0.7 | 0.2 | 10.9 | 19.3
Clc1ccc2nc(C3CCN(Cc4ccccc4)CC3)[nH]c2c1 | 0.9 | -9.5 | 1.3 | 3.5 | -14.3
COc1ccc(O)c(CN2CCCC(C(=O)Nc3cccc(-n4cccn4)c3)C2)c1 (stereo not given) | 2.3 | -7.0 | -0.4 | 4.4 | -67.7*
CC(=O)NS(=O)(=O)c1ccc(N=NN2CCCCCC2)cc1 | -3.6 | 4.8 | 0.3 | -1.0 | -0.3
COc1ccc(CC(=O)NC(C)CCc2ccccc2)cc1OC (stereo not given) | -6.0 | 0.6 | -0.6 | 11.0 | 13.0
Cc1cc(=O)oc(C)c1C(=O)NCCc1ccccc1 | 19.1 | -1.8 | -1.1 | 2.8 | -32.0*
CCN(CC)CCNc1ccnc2cc(Cl)ccc12 | -3.3 | -0.9 | 1.1 | 2.5 | 1.9
Cc1ccc(C(c2sc3nc(-c4ccco4)nn3c2O)N2CCCC2)cc1 (stereo not given) | -2.4 | 0.2 | 0.1 | 0.8 | .
Cc1cc(C)c2nc(SC(C)C(=O)NCC(=O)Nc3ccc(F)c(F)c3F)cc(C)c2c1 (stereo not given) | -5.3 | 26.9 | -1.7 | 3.5 | -6.8
NNC(=O)CNC(c1ccccc1)c1cc(Br)ccc1NC(=O)CCN1CCOCC1 (stereo not given) | 35.9* | 3.8 | -0.9 | 6.7 | -0.5
CCC1CCCCN1C(=O)CCS(=O)(=O)c1cc2c(cc1C)NC(=O)CO2 (stereo not given) | -3.7 | -3.7 | -0.4 | -1.1 | 5.3
O=C(CCn1c(=O)c2ccccc2n(Cc2cccc(F)c2)c1=O)NCc1ccc2c(c1)OCO2 | -4.3 | -0.1 | -0.5 | 3.1 | 8.5
O=C(CCCN1C(=O)C(c2ccccc2)Oc2cccnc21)Nc1ccc(Br)cc1F (stereo not given) | -3.3 | -6.0 | 0.4 | 2.7 | 1.2
Cc1ccc(NC(=S)NC(=O)C2CC2)cc1Cl | 2.4 | -5.2 | -1.3 | 1.1 | -72.6*
O=[N+]([O-])c1cccc(NC(=S)NCc2ccncc2)c1 | 2.5 | -3.7 | -1.0 | 7.5 | -39.8*
O=[N+]([O-])c1ccc(NC(=S)NCCc2ccccc2)cc1 | -4.5 | -7.7 | 0.9 | 15.6 | -37.1*
Cc1ccc(NC(=O)CN(C)S(=O)(=O)c2cccs2)cc1C | 9.9 | -7.9 | -1.0 | 9.0 | -10.1
